Test results as given in PubChem BioAssay AID1117319 (Southern Research Institute, 2015).
Values joined by “and” are separate entries in the source; they are usually repeats but may differ in a detail not shown here. Equal entries are not always repeated. Out of some 260,000 compounds screened, about 1,500 (0.58%) were called active. About 5% were inconclusive and are not listed.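 How the source made its calls: active means inhibition above a set limit at one or more doses, reproduced on every date tested; inconclusive means results disagree between test dates, or hit never tested in dose response; inactive means the rest.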 Not all results are given here. Entries with a potency or affinity are not part of this list.

The molecules below were run against Virion infectivity factor (Human immunodeficiency virus type 1 group M subtype B (isolate BH10)) + Virion infectivity factor (Human immunodeficiency virus type 1 group M subtype B (isolate BRU/LAI)) + Virion infectivity factor (Human immunodeficiency virus type 1 group M subtype B (isolate PCV12)) + Virion infectivity factor (Human immunodeficiency virus type 1 group M subtype B (isolate HXB2)) + DNA dC->dU-editing enzyme APOBEC-3G (Homo sapiens) (UniProt P69720+P69721+P69722+P69723+Q9HC16) (assay: HIV-1 Vif–A3G interaction blockers – biochemical, TR-FRET, GST-Vif 1-94, biotin-A3G peptide, dose response retest, primary screen (AID 1117319;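 further: Vif residues 1-94 fused to GST binding biotinylated APOBEC3G peptide 110-148; 0% = full assay without inhibitor and 100% = GST in place of GST-Vif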)). Settings: TR-FRET GST-Vif / biotin-A3G peptide binding; hits give high values.

inhibition, inactive:
CCOC(=O)Cc1ncccc1C(=O)Nc1ccc(Oc2ccccc2)cc1 -1.5%
COc1ccc(C(=O)NCc2nnc(SCC(=O)Nc3nc4ccc(C)cc4s3)o2)cc1OC 9%
COc1ccc(C(=O)NCc2nnc(SCC(=O)Nc3nc4ccccc4s3)o2)cc1OC 0.33%
Cc1ccc(CSc2nc3ccncc3n2CC(=O)Nc2cc(C)cc(C)c2)cc1 -48.6%
Cc1sc2ncnc(SCC(=O)NC(=O)NCc3ccco3)c2c1C -3.92%
Cc1sc2ncnc(NCc3ccco3)c2c1C 23.1%
COc1ccc2c(c1)CC(C1(O)C(=O)N(C)c3ccccc31)C2=O (centres undefined) -5.17%
Cc1ccc(NC(=O)Nc2ccc3c(c2)nc(C)n3C)cc1 66.9%
CC(=O)c1ccc(NC(=O)Nc2ccc3c(c2)nc(C)n3C)cc1 11.4%
COc1ccc(NC(=O)CN(C)C(=O)CSc2nc3ccccc3s2)cc1 -0.85%
Cc1ccc(-n2nc3c(c2NC(=O)c2ccc(Br)o2)CSC3)c(C)c1 17%
Cc1ccccc1-n1nc2c(c1NC(=O)c1ccc(Br)o1)CSC2 17.6%
COc1ccc(NC(=O)COC(=O)c2ccc(S(=O)(=O)N3CC(C)CC(C)C3)cc2)cc1OC (centres undefined) 0.85%
CC(=O)Nc1ccc(S(=O)(=O)Nc2nc3ccccc3nc2Nc2ccc(S(N)(=O)=O)cc2)cc1 23.8%
CC(=O)Nc1ccc(S(=O)(=O)Nc2nc3ccccc3nc2Nc2cccc(O)c2)cc1 6.78%
CC(=O)Nc1ccc(S(=O)(=O)Nc2nc3ccccc3nc2Nc2ccc(O)cc2)cc1 -3.02%
CC(=O)Nc1ccc(Nc2nc3ccccc3nc2NS(=O)(=O)c2ccccc2)cc1 17.2%
Cc1ccc(NC(=O)CS(=O)(=O)c2c[nH]c3ccccc23)c(C)c1 -0.62%
COCCNC(=S)N/N=C(\C)CCc1ccc2c(c1)OCO2 3.32%
O=C(/C=C/c1ccco1)NC(=S)Nc1ccccc1 10.3%
O=C(/C=C/c1ccco1)Nc1ccccc1C(=O)Nc1cccc(C(=O)O)c1 30.8%
CC(=O)c1ccc(NC(=S)NC(=O)/C=C/c2ccco2)cc1 9.46%
Cc1cc(NC(=O)/C=C/c2ccco2)ccc1NC(=O)c1ccccc1 11.7%
COc1cccc(NC(=S)NC(=O)/C=C/c2ccco2)c1 28.1%
Cc1ccc(O)c(NC(=S)NC(=O)/C=C/c2ccco2)c1 -4.52%
Cc1cc(C(=O)NNC(=O)/C=C/c2ccccc2Cl)c(C)o1 -12.6%
COc1ccc(/C=C/C(=O)NNC(=O)c2cc(C)oc2C)cc1 1.71%
COc1cc(OC)cc(C(=O)NCC(=O)OCc2nc3ccccc3s2)c1 5.21%
COC(=O)C(NC(=O)c1ccccc1)(Nc1cc(C)cc(C)n1)C(F)(F)F (centres undefined) -5.13%
COc1ccc(CN2C(=O)C(CC(=O)NCCCCc3ccccc3)CC(C(=O)N(C(C)C)C(C)C)=C2C)cc1 (centres undefined) 6.93%
CN(Cc1ccccc1)C(=O)CCC(=O)N(C)Cc1ccccc1 0.41%
C=CCNc1nc2c(c(=O)[nH]c(=O)n2C)n1Cc1cccc(C)c1 -3.73%
CCN(CC)CCOC(=O)c1ccc(NC(=O)COc2cc(=O)n(CC)c3ccccc23)cc1 3.06% and 4.99%
COCCCN1C(=O)c2ccc(C(=O)NCc3ccco3)cc2C1=O 1.46%
CC(C)C(=O)N1CCN(c2ccccc2NC(=S)NC(=O)/C=C/c2ccco2)CC1 4.53%
O=C(/C=C/c1ccco1)NC(=S)Nc1cc(C(F)(F)F)ccc1N1CCOCC1 31.6%
CS(=O)(=O)N(CCC#N)Cc1ccc(C=O)o1 -8.77%
CS(=O)(=O)N(CCC#N)Cc1ccc(/C=C2\C(=O)Nc3ccccc32)o1 -11%
Cc1ccc(Sc2ccc(/C=C3/C(=O)NN(c4ccccc4)C3=O)o2)cc1 22.1%
CS(=O)(=O)N(CCC#N)Cc1ccco1 0.4%
COc1cc2c(cc1OC)CN(C(=O)c1cc3ccccc3oc1=O)CC2 1.51%
Cc1ccc(S(=O)(=O)N2CCC[C@H]2C(=O)OCCN2C(=O)c3ccccc3C2=O)cc1 -7.91%
COC(=O)CN(C(=S)Nc1ccccc1)C1CC(=O)N(c2ccc(OC)cc2)C1=O (centres undefined) -1.92%
Cc1cccc(NC(=O)C2CC(=O)NC(Nc3nc4ccccc4s3)=N2)c1 (centres undefined) 11.6%
O=C(COc1ccccc1)N1CCN(C(=O)c2cccs2)CC1 17.7%
C=CCc1cc(/C=C/c2nc(O)c([N+](=O)[O-])c(=O)[nH]2)cc(OC)c1O 15%
Cc1cccc(NC(=S)NC(=O)C(c2ccccc2)c2ccccc2)n1 -6.56%
CCOC(=O)c1c(C)oc2c1C(=O)c1ccccc1C2=O 6.8%
CCOc1ccc2noc3c2c1C(=O)c1ccccc1-3 31.7%
CN1C(=O)S/C(=C/c2cccn2-c2cccc(C(=O)O)c2)C1=O 6.22%
Cc1ccc(NC(=O)CN2C(=O)S/C(=C\c3cccn3-c3cccc(C(=O)O)c3)C2=O)cc1C -0.87%
Cc1ccccc1NC(=O)CN1C(=O)S/C(=C\c2cccn2-c2cccc(C(=O)O)c2)C1=O 31.2%
Cc1cccc(C)c1NC(=O)CN1C(=O)S/C(=C\c2cccn2-c2cccc(C(=O)O)c2)C1=O 6.97%
Cc1ccc(OCC(=O)N2CCOCC2)cc1C -10.7%
CCCOc1ccc(N2C(=O)CC(N3CCN(CCN=CC4=C(O)CC(C)(C)CC4=O)CC3)C2=O)cc1 (centres undefined) 8.53%
CCOC(=O)C1CCN(C(=O)C2CCN(S(=O)(=O)c3cccc4nsnc34)CC2)CC1 -1.01%
COc1cc(C(=O)Oc2ccccc2N)cc(OC)c1OC -1.18%
Oc1ccc(N=Nc2ccccc2C(F)(F)F)c2cccnc12 9.97%
O=Nc1ccc(O)c2ncccc12 25.1%
CC(C)Oc1ccccc1C1CC(=O)Nc2c1c(=O)n(C)c(=O)n2C (centres undefined) 0.23%
COc1cccc(C2CC(=O)Nc3c2c(=O)n(C)c(=O)n3C)c1OC (centres undefined) 10.5%
O=C(CCCC(=O)OCC(F)(F)C(F)F)Nc1ccccc1F 0.88%
O=C(O)C1CCCCC1C(=O)Nc1nc(-c2cccs2)cs1 (centres undefined) -11.2%
CC(=O)OC1COC(n2ccc3cc([N+](=O)[O-])ccc32)C(OC(C)=O)C1OC(C)=O (centres undefined) -8.03%
CC(=O)O[C@@H]1[C@@H](OC(C)=O)[C@H](n2ccc3cc([N+](=O)[O-])ccc32)OC[C@@H]1OC(C)=O 11.9%
CCOc1ccc(-c2nc(CSc3nnc(N)s3)cs2)cc1 -2.32%
CC(=O)c1ccc(OC(=O)CCN2c3ccccc3Sc3ccccc32)cc1 3.97%
CN1CCN(C(=O)c2cc(-c3ccco3)on2)CC1 -6.26%
O=C(c1cc(-c2ccco2)on1)N1CCOCC1 5.5%
O=C(c1ccc(NS(=O)(=O)c2ccccc2)cc1)N1CCN(Cc2ccc3c(c2)OCO3)CC1 -2.32% and -6.24%
CCc1ccc(N(CC)C(=O)Cc2c(C(=O)O)n(C)c3ccccc23)cc1 3.87%
C=CCOC(=O)C1=C(C)N=C2SCCC(=O)N2C1c1ccc(OC(=O)c2ccco2)cc1 (centres undefined) -4.13%
Cn1c(-c2cnn(-c3ccccc3)c2-n2cccc2)n[nH]c1=S -6.44%
CCc1oc(C(=O)O)cc1CN(CC)CC 19%
CCN(CC)Cc1cc(C(C)=O)ccc1O 1.01%
O=C(COC(=O)c1cc(=O)[nH]c2ccccc12)Nc1nccs1 0.86%
Cc1ccc(C(=O)C2=C(O)C(=O)N(c3ncccn3)C2c2ccc(Cl)cc2)o1 (centres undefined) -30.5%
Cc1ccc(C(=O)C2=C(O)C(=O)N(c3ncccn3)C2c2ccc(Br)cc2)o1 (centres undefined) 10.3%
Cc1ccc(-n2c(-c3ccccc3)nnc2-c2cccs2)cc1 -9.97%
O=C(CCc1ccc(S(=O)(=O)NCc2ccccc2)cc1)N1CCN(Cc2ccc3c(c2)OCO3)CC1 1.72%
CC1(C)CC(=O)CC(C)(C)N1OC(=O)c1ccco1 0.85%
COCCN1C=C2C(=O)C(C)(OC(=O)CCC(=O)OC)C(=O)C=C2C=C1C1CC1 (centres undefined) 10.6%
CN1/C(=C\C(=O)COC(=O)c2ccco2)C(C)(C)c2ccccc21 3.26%
COC(=O)CCC(=O)OC1(C)C(=O)C=C2C=C(C3CC3)N(C3CCCCC3)C=C2C1=O (centres undefined) 17.8%
CCCCC1=CC2=CC(=O)C(C)(OC(=O)CC)C(=O)C2=CN1CCc1ccccn1 (centres undefined) 21.2%
COC(=O)CCC(=O)OC1(C)C(=O)C=C2C=C(C3CC3)N(c3cccc(C#N)c3)C=C2C1=O (centres undefined) 11.9%
COC(=O)CCC(=O)OC1(C)C(=O)C=C2C=C(C3CC3)N(CCc3ccccn3)C=C2C1=O (centres undefined) -2.65%
CCCCC1=CC2=CC(=O)C(C)(OC(=O)CC)C(=O)C2=CN1Cc1ccccc1 (centres undefined) 25%
CCN(CC(=O)NC)S(=O)(=O)c1ccc(Br)cc1 0.33%
